PubChem BioAssay (NCATS)
Results filed as inconclusive are left out. The source holds several records for some structures; these can differ, active in one and inactive in another. Calls of active or inactive are those of the source. Unless noted, calls follow the shape of the dose curve; as a rule, active = well fitted curve in the direction sought with a large enough effect; inconclusive = small, poorly fitted or top-dose-only effect, or another doubt; inactive = no such curve, though single readings can be large; an effect the other way counts as inactive or inconclusive.

How the values were obtained:
[1] = target: Lysosomal alpha-glucosidase (Homo sapiens) (UniProt P10253); experiment: Confirmation of Inhibitors and Activators of Purified Human alpha-Glucosidase (AID 2115; active = well fitted curve in either direction with a large enough effect)
In short: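 Purified human enzyme (4 nM) with 4-methylumbelliferyl-alpha-D-glucopyranoside (400 uM), compounds up to 77 uM, in citrate/phosphate buffer pH 5.0 with 0.005% Tween-20. After 20 min at RT, stopped at pH 10; fluorescence ex 365/em 440 nm; AC50 from Hill fits.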

[2] = target: Calcium and integrin-binding protein 1 (Homo sapiens) (UniProt Q99828); experiment: Primary qHTS for Identification of Calcium Integrin Binding Protein 1 (CIB1) Competitor (AID 1508620);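 also: GST tagged CIB1 binding a fluorescein labelled alphaIIb integrin peptide tracer; top concentration of the series differs between compounds; % is scaled to controls: 0 for no effect and ±100 for the full control effect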
In short: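 Fluorescence polarization competition: CIB1-GST (1 uM final) preincubated with compound 15 min at room temperature, then FITC-labeled alphaIIb peptide (100 nM final) added for another 15 min. Polarization read at Ex 480/Em 540.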

[3] = target: Glutathione peroxidase 1 (Homo sapiens) (UniProt P07203); experiment: Primary qHTS Assay for Inhibitors of Recombinant Selenoprotein Glutathione Peroxidase 1 (GPX1) (AID 1845191); also: % is scaled to controls: 0 for no effect and ±100 for the full control effect; nearly all actives have a fitted effect of over 65% in size
In short: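 Recombinant GPX1 (10 nM final) was preincubated with compound for 30 min at room temperature, then reacted with 1 mM GSH, 0.5 mM CHP, 0.5 mM NADPH and 100 nM glutathione reductase; NADPH fluorescence (340/450 nm) was read at 0 and 15 min.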

[4] = target: Rap guanine nucleotide exchange factor 3 (Homo sapiens) (UniProt O95398); experiment: Confirmatory qHTS for antagonist of cAMP-regulated guanine nucleotide exchange factor 3 (EPAC1) (AID 1645880); also: nearly all actives have a fitted effect of over 55% in size; also: potency is read from the fitted curve at half-maximal effect;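 as to activity, negative = inhibition: plate controls were DMSO only for no effect and full effect of the ATA control for full effect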
In short: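 Nucleotide exchange uses 100 nM EPAC1, 250 nM RAP1B-BODIPY-GDP and 50 uM GDP, with compounds in a concentration-titration series. After 5 min at room temperature, fluorescence (480 nm ex/540 nm em) is read every 5 min for 30 min. Data are normalized to control ATA and DMSO.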

[5] = target: Rap guanine nucleotide exchange factor 3 (Homo sapiens) (UniProt O95398); experiment: Confirmatory qHTS for agonist of cAMP-regulated guanine nucleotide exchange factor 3 (EPAC1) (AID 1645881);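 also: EPAC1 catalysed release of BODIPY-GDP from Rap1B seen as fluorescence loss; 100% = effect of cAMP agonist control; nearly all actives have a fitted effect of over 75% in size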
[6] = target: Rap guanine nucleotide exchange factor 4 (Homo sapiens) (UniProt Q8WZA2); experiment: Confirmatory qHTS for agonist of cAMP-regulated guanine nucleotide exchange factor 4 (EPAC2) (AID 1645884);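 also: nucleotide exchange releases bodipy-GDP from Rap1 and this lowers its fluorescence; % is scaled to controls: 0 for no effect and ±100 for the full control effect; nearly all actives have a fitted effect of over 65% in size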
[7] = target: Rap guanine nucleotide exchange factor 4 (Homo sapiens) (UniProt Q8WZA2); experiment: Confirmatory qHTS for antagonist of cAMP-regulated guanine nucleotide exchange factor 4 (EPAC2) (AID 1645885); also: % is scaled to controls: 0 for no effect and ±100 for the full control effect; nearly all actives have a fitted effect of over 25% in size
[8] = target: Rap guanine nucleotide exchange factor 3 (Homo sapiens) (UniProt O95398); experiment: Counterscreen qHTS for antagonist of cAMP-regulated guanine nucleotide exchange factor 3 (EPAC1) (AID 1645888);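 also: fluorescence loss as bound BODIPY-GDP is released from Rap1B; % of control where 0% means no effect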
In short: (§1)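 Measured: fluorescence of BODIPY-GDP bound to Rap1B, which falls as exchange proceeds. Conditions include 50 uM competing GDP, 5 and 30 min reads, and a later cAMP challenge for antagonist detection.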

[9] = Primary qHTS for inhibitors of nuclear receptor binding SET domain protein 2 (NSD2) in an isogenic RCH-ACV NSD2 p.E1099K mutant (9B) (AID 1645876); also: % is scaled to controls: 0 for no effect and ±100 for the full control effect; nearly all actives have a fitted effect of over 70% in size
[10] = target: Rap guanine nucleotide exchange factor 3 (Homo sapiens) (UniProt O95398); experiment: Counterscreen qHTS for agonist of cAMP-regulated guanine nucleotide exchange factor 3 (EPAC1) (AID 1645889); also: % of control where 0% means no effect; nearly all actives have a fitted effect of over 40% in size
In short: as §1

[11] = target: Lysosomal acid glucosylceramidase (Homo sapiens) (UniProt P04062); experiment: Glucocerebrosidase-p2 (AID 348; in the data active = potency below about 10 µM; also: potency is read from the fitted curve at half-maximal effect); details: purified GBA, blue fluorogenic substrate, 40 min
In short: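 Compounds titrated from 0.6 nM upwards against 0.2 nM enzyme in pH 5.9 citric acid/KH2PO4, taurocholate, tween-20; blue fluorogenic substrate 80 uM, 40 min room temperature, stopped and read Ex 365/Em 440 for AC50.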

[12] = AP1 Signaling Pathway (AID 357; active = well fitted curve in either direction with a large enough effect, not every such curve was filed as active;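 also: ME-180 reporter cells stimulated with EGF at its EC50 level; % is scaled to controls: 0 for no effect and ±100 for the full control effect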); details: ME-180 AP-1-bla reporter, EGF-induced, beta-lactamase ratio, 5 h; at 7.69 µM (top of the series) unless noted
In short: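 In this screen, ME-180 cells in Opti-MEM with 0.5% dialyzed FBS received EC50 EGF and compound titrations for 5 h. AP-1 reporter beta-lactamase was detected via CCF4 ratio, giving AC50 for positive and negative modulators.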

[13] = target: Cytochrome P450 1A2 (Homo sapiens) (UniProt P05177); experiment: p450-cyp1a2 (AID 410; calls by dose curve; also: potency is read from the fitted curve at half-maximal effect)
In short: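 20nM CYP1A2 with 100uM Luciferin-ME (at Km) in 100mM KPO4; compound preincubated 10 min, NADPH regeneration added, 60 min at room temperature. Luciferin quantified by luminescence after detection reagent; normalized to 57 uM furafylline.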

[14] = NFAT Signaling Pathway (AID 444; active = well fitted curve in either direction with a large enough effect, not every such curve was filed as active;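 also: carbachol stimulus at about its EC50 of 1 µM final; % is scaled to controls: 0 for no effect and ±100 for the full control effect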); details: Jurkat NFAT-bla M1, carbachol, beta-lactamase ratio, 5 h; at 7.69 µM (top of the series) unless noted
In short: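 Jurkat cells carrying an NFAT-driven β-lactamase reporter and co-transfected muscarinic M1 receptor were treated with compound plus carbachol (1 uM final, an EC50 level) for 5 h at 37 °C. CCF4 loading followed for 1 h at RT; 460/530 nm ratio gave %activity.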

[15] = Stat Signaling Pathway (AID 446; active = well fitted curve in either direction with a large enough effect, not every such curve was filed as active;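 also: ME-180 cervical cancer cells given 40 pM IL-6 alongside compound; SIE-controlled beta-lactamase reporter measured as 460/530 nm FRET emission ratio; % is scaled to controls: 0 for no effect and ±100 for the full control effect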); details: ME-180 SIE beta-lactamase reporter, IL-6 stimulated, 5 h; at 7.69 µM (top of the series) unless noted
In short: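 ME-180 SIE-bla cells; overnight plating; cpd + IL-6 40 pM, 5 h, 37 C; LiveBLAzer 2.5 h RT; 460/530 nm emission ratio. Normalized to 300 pM IL-6 and 125 nM JAK inhibitor controls.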

[16] = target: Glucocorticoid receptor (Homo sapiens) (UniProt P04150); experiment: GR-GFP Redistribution (AID 450;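 active = compounds whose dose series gives a full or clear partial fitted curve of increased nuclear translocation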; also: potency is read from the fitted curve at half-maximal effect); details: U2OS GR-GFP nuclear translocation, laser cytometry, 2 h
[17] = target: Glucocorticoid receptor (Homo sapiens) (UniProt P04150); experiment: GR-EFC Redistribution (AID 451; calls by dose curve; also: potency is read from the fitted curve at half-maximal effect); details: CHO-K1 GR-EFC translocation, beta-gal luminescence, 2 h
In short: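 CHO-K1 cells stably expressing nuclear-localized β-gal enzyme acceptor and GR fused C-terminally to the enzyme donor fragment; ligand-driven nuclear translocation restores β-gal by complementation. Compounds titrated up to 46 uM final, 2 h at 37 °C; luminescence read.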

[18] = target: Mitogen-activated protein kinase 10 (Mus musculus) (UniProt Q61831); experiment: JNK3 AlphaScreen Assay (AID 530; active = well fitted curve in either direction with a large enough effect, not every such curve was filed as active)
In short: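 Inhibitors reduce antibody binding to phosphorylated biotin-cJun, lowering AlphaScreen luminescence. Lysates from HepG2 cells pre-activated by IL-1beta plus TNF-alpha supplied JNK3; compounds were titrated.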

[19] = target: Cytochrome P450 3A4 (Homo sapiens) (UniProt P08684); experiment: qHTS Assay for Inhibitors and Substrates of Cytochrome P450 3A4 (AID 884); also: potency is read from the fitted curve at half-maximal effect; nearly all actives have a fitted effect of over 50% in size
In short: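 20 nM human CYP3A4 with 25 uM Luciferin-PPXE (at KM) in 200 mM KPO4, preincubated 10 min with compound; NADPH regeneration started a 60 min RT reaction. Luciferin detected by luminescence, normalized to 57 uM ketoconazole as full inhibition.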

[20] = target: Cytochrome P450 3A4 (Homo sapiens) (UniProt P08684); experiment: qHTS Assay for Activators of Cytochrome P450 3A4 (AID 885); also: nearly all actives have a fitted effect of over 65% in size
In short: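 20nM CYP3A4 + 25uM Luciferin-PPXE (=KM), 200mM KPO4; cpd 10 min RT; NADPH regen, 60 min RT; stop w/ detection buffer, 20 min; luminescence. Normalized to 57 uM ketoconazole.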

[21] = target: Cytochrome P450 2D6 (Homo sapiens) (UniProt P10635); experiment: qHTS Assay for Inhibitors and Substrates of Cytochrome P450 2D6 (AID 891); also: potency is read from the fitted curve at half-maximal effect; nearly all actives have a fitted effect of over 60% in size
In short: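 Human CYP2D6 (5 nM) with 30 uM Luciferin-ME EGE (at Km) in 100 mM KPO4, compound preincubated 10 min, then NADPH regeneration system for 60 min at room temperature. Luciferin read by luminescence; normalized to 1.43 uM quinidine.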

[22] = target: Dual specificity protein kinase CLK4 (Homo sapiens) (UniProt Q9HAZ1); experiment: qHTS Assay for Inhibitors of CDC-like Kinase 4 (Kinase-Glo Assay) (AID 1770); also: potency is read from the fitted curve at half-maximal effect; nearly all actives have a fitted effect of over 65% in size
In short: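 Substrate mix (RS peptide 100 uM, ATP 1 uM) dispensed, compound pinned in, then Clk4 added to 25 nM final. Incubated 4.5 h at RT; Kinase-Glo reagent added, luminescence read after 5 min.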

[23] = target: Dual specificity protein kinase CLK4 (Homo sapiens) (UniProt Q9HAZ1); experiment: qHTS Assay for Inhibitors of CDC-like Kinase 4 (ADP-FP Assay) (AID 1795); also: potency is read from the fitted curve at half-maximal effect; nearly all actives have a fitted effect of over 60% in size
In short: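 Clk4 6.25 nM; RS peptide 100 uM; ATP 1 uM; 25 mM Tris pH 7.5, 10 mM MgCl2; 1 h reaction. ADP detected via antibody/orange tracer FP displacement; TG003 positive control.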

[24] = target: Ubiquitin carboxyl-terminal hydrolase 1 (Homo sapiens) (UniProt O94782); experiment: Inhibitors of USP1/UAF1: Pilot qHTS (AID 504865);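 also: rhodamine fluorescence freed from ubiquitin-rhodamine substrate followed over time; top concentration of the series differs between compounds; % is scaled to controls: 0 for no effect and ±100 for the full control effect; nearly all actives have a fitted effect of over 35% in size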
In short: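 In 50mM HEPES pH 7.8 containing 0.5mM EDTA, 1mM TCEP, 0.1 mg/ml BSA and 0.01% Tween-20, 1nM USP1/UAF1 is exposed to compound for 15 min, then Ub-Rho (150nM final) is added and fluorescence is read over time.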

[25] = Primary qHTS for small molecule stabilizers of the endoplasmic reticulum resident proteome: Secreted ER Calcium Modulated Protein (SERCaMP) assay (AID 1508630); also: % is scaled to controls: 0 for no effect and ±100 for the full control effect
In short: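 GLuc-SERCaMP-expressing SH-SY5Y cells, pretreated 16 h with compound, are challenged with thapsigargin to empty ER calcium stores; after 4 h, coelenterazine is added directly to the medium and luminescence is imaged.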

[26] = qHTS for Inhibitors of Ubiquitin-specific Protease USP2a Using CHOP2 as the Reporter: Cytotox Assay (AID 652170);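 also: plate controls were DMSO-treated cells for no effect and wells without cells for full effect; nearly all actives have a fitted effect of over 70% in size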
In short: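 HCT116 human colon cancer cells, 600 per well in DMEM with 10% FBS, exposed to compounds for 72 hr at 37 deg C. ATP measured by CellTiter-Glo luminescence, normalized to DMSO cells and no-cell background.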

Chain of Rap guanine nucleotide exchange factor 4 (Homo sapiens) (Q8WZA2 whole entry, looked up): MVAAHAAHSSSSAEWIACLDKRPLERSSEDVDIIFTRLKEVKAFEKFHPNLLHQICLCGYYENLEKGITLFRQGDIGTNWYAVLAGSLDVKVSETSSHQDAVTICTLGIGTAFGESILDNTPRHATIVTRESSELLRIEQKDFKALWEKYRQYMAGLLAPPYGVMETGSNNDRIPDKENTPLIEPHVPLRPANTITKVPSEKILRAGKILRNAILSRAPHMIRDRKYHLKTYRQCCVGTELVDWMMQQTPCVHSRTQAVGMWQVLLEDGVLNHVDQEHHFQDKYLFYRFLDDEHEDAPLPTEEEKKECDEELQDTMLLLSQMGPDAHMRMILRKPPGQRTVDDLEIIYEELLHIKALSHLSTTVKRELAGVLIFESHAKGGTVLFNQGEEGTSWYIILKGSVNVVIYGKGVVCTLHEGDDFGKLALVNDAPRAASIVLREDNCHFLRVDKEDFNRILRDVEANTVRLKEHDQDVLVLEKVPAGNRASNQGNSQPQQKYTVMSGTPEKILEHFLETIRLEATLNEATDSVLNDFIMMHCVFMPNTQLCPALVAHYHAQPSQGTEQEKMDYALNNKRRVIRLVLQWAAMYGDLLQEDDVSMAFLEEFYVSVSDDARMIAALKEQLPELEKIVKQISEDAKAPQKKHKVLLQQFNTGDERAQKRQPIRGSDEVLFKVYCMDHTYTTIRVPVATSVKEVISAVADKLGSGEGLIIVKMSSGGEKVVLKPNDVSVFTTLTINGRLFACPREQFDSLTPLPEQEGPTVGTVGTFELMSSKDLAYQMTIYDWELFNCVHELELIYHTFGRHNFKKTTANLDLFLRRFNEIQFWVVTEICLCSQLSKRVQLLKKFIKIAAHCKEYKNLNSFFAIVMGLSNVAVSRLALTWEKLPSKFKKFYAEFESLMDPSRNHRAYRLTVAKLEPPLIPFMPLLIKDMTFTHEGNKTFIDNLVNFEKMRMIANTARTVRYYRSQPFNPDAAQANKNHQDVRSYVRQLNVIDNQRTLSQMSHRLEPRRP
Chain of Rap guanine nucleotide exchange factor 3 (Homo sapiens) (O95398 whole entry, looked up): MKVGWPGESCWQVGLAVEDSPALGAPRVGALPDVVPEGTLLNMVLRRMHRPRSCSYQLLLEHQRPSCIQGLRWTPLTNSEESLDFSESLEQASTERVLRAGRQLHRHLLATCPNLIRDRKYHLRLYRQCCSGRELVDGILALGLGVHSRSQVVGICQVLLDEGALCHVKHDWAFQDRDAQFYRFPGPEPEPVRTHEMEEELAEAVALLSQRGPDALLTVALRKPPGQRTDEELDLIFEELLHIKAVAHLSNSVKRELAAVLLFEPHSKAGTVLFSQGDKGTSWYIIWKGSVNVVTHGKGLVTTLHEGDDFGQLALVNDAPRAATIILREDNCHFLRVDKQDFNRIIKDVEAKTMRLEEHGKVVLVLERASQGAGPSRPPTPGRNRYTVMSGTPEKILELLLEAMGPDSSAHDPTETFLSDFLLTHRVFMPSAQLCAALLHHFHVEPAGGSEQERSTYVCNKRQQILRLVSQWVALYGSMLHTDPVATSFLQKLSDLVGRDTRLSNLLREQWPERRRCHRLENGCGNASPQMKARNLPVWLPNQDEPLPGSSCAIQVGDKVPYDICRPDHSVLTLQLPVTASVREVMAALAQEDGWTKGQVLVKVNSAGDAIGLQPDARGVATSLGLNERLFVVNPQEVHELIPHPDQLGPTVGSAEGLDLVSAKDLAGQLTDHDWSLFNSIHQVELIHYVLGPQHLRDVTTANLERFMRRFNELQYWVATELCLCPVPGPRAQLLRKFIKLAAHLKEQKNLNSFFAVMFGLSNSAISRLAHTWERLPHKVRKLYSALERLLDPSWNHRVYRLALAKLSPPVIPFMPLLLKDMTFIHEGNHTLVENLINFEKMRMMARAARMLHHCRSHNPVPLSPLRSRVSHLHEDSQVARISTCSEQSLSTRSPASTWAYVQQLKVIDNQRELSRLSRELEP
Chain of Calcium and integrin-binding protein 1 (Homo sapiens) (Q99828 whole entry, looked up): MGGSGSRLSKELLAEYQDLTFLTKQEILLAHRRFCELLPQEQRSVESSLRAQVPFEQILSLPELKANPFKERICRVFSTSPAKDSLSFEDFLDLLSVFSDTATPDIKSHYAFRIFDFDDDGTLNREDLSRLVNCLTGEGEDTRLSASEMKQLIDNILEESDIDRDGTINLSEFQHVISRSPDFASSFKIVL
Chain of Glutathione peroxidase 1 (Homo sapiens) (P07203 whole entry, looked up): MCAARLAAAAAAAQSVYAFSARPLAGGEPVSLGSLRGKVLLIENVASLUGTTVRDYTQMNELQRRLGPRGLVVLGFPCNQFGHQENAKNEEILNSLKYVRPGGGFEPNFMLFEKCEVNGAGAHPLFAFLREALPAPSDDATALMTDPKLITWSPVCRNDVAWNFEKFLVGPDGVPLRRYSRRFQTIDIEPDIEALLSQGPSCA
Chain of Glucocorticoid receptor (Homo sapiens) (P04150 whole entry, looked up, the tested form may be a part): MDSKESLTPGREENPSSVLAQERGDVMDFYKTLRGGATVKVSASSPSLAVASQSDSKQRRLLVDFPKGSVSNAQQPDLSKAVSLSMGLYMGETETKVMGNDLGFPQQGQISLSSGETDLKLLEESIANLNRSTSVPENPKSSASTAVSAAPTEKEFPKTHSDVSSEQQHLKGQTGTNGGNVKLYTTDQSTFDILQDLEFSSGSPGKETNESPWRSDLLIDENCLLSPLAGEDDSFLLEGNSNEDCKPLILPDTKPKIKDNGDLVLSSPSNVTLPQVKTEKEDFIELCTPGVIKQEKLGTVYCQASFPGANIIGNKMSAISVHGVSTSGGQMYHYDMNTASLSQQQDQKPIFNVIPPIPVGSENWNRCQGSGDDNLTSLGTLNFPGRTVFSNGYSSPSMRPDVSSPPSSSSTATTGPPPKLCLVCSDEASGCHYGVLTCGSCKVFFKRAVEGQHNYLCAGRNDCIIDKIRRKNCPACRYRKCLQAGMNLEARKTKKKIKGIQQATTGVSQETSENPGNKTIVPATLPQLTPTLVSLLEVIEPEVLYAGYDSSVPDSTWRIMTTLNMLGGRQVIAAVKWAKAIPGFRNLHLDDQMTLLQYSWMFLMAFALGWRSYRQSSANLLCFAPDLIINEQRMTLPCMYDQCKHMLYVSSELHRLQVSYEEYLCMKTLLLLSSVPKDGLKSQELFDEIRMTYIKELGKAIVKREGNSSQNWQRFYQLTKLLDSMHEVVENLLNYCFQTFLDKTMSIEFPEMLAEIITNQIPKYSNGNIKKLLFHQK
Chain of Dual specificity protein kinase CLK4 (Homo sapiens) (Q9HAZ1 whole entry, looked up): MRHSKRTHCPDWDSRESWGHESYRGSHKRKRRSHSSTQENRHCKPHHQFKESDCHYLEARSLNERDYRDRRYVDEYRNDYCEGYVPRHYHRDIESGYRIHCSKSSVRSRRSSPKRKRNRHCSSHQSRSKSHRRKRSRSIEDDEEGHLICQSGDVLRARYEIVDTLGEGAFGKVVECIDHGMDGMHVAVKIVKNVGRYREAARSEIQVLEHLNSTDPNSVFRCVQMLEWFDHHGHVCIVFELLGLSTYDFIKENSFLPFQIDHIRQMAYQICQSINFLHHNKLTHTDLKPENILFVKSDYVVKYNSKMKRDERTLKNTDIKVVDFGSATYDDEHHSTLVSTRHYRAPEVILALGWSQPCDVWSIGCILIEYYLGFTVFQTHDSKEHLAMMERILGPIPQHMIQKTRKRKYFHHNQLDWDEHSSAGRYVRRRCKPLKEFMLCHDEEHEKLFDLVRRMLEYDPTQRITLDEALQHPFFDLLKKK
Chain of Cytochrome P450 3A4 (Homo sapiens) (P08684 whole entry, looked up): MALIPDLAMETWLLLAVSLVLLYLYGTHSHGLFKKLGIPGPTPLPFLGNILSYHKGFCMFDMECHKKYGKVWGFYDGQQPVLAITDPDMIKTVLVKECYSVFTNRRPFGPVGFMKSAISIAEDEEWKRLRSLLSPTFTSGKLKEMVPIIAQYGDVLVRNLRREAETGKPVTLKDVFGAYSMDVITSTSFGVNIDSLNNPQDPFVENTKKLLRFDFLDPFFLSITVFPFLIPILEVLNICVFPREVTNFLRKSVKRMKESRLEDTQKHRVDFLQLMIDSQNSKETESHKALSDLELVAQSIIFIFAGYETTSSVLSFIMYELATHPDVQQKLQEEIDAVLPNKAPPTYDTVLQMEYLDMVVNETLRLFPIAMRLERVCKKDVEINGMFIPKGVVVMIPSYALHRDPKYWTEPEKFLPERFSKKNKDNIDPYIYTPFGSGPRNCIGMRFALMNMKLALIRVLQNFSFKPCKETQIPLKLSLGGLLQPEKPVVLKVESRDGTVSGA
Chain of Lysosomal acid glucosylceramidase (Homo sapiens) (P04062 whole entry, looked up): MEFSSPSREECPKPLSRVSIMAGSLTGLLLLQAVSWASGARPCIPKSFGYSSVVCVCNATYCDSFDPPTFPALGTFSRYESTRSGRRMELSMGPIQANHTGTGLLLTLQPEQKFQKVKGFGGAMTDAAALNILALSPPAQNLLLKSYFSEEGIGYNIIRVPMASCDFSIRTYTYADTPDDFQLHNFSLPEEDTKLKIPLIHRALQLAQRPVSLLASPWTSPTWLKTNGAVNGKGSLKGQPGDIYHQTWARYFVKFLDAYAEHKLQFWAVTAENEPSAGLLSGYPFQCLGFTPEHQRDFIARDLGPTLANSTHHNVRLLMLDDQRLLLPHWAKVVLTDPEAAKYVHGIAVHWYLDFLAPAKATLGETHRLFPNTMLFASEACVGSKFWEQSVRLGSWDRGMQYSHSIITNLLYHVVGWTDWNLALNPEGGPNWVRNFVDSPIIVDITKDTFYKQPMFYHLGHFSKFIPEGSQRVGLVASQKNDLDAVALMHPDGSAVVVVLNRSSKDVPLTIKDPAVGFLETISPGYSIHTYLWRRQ

CC(=O)Nc1ccc(S(=O)(=O)N2CCN(c3ccc(C(C)=O)cc3)CC2)cc1
inactive: Potency [1] | Potency [2]

CN(C(=O)c1cn2c(-c3ccc(C(F)(F)F)cc3)cnc2cn1)c1ccc(C#N)cc1
inactive: Potency [2] | Potency [3]

O=C1Cc2cc(S(=O)(=O)N3CCNCC3)ccc2N1
inactive: Potency [1] | Potency [2] | Potency [4] | outcome [5] | activation [6] 3.97% [at 17.1 µM] | activity change, negative = inhibition [7] 9.22% [at 12.7 µM] | outcome [8]

CC(=O)c1ccc(N2CCN(S(=O)(=O)c3ccc4c(c3)CCCC(=O)N4)CC2)cc1
inactive: Potency [1] | Potency [2]

O=C1CCc2cc(S(=O)(=O)Nc3cccc(Cl)c3)ccc2N1
inactive: Potency [2] | Potency [9]

COC(=N)c1nc2ccc3ncnc(Nc4ccc(F)cc4Br)c3c2s1
inactive: Potency [2] | Potency [3]

CC(=O)c1ccc(N2CCN(S(=O)(=O)c3ccc4c(c3)C(=O)OC4)CC2)cc1
inactive: Potency [1] | Potency [2]

CCC(=O)NC(c1cccs1)c1cc(Cl)c2ccccc2c1O (stereo unspecified)
inactive: Potency [2] | Potency [4] | outcome [5] | activation [6] 0.826% [at 17.1 µM] | activity change, negative = inhibition [7] -13.9% [at 12.7 µM] | outcome [8] | activation [10] 29.3% [at 30.8 µM]

Nc1ncnc2c1C(c1ccccc1)c1c(ccc3ccccc13)O2 (stereo unspecified)
inactive: Potency [2] | outcome [5] | outcome [6] | Potency [7] | outcome [8]

CC(=O)Nc1sc2c(c1-c1ccc(N3CCN(C)CC3)cc1)CCNC2
inactive: Potency [2] | Potency [3]

CC(=O)c1ccc(N2CCN(S(=O)(=O)c3ccc4c(c3)C(Cl)(Cl)C(=O)N4)CC2)cc1
inactive: Potency [2] | outcome [5] | outcome [8]
active: Potency [4] 26.9 µM
32.6 µM (active) and inactive: Potency [1]

Clc1ccccc1-c1ccc2ncnc(NCc3cccnc3)c2c1
inactive: Potency [11] > 11.4 µM | activity change, negative = inhibition [12] 2.12% | activity change, negative = inhibition [14] 13.8% | activity, negative = inhibition [15] -5.2% | Potency [16] > 46 µM | Potency [17] > 46 µM | outcome [18] | Potency [20] | Potency [24] | Potency [2] | Potency [25]
active: Potency [13] 158 nM | Potency [19] 2 µM | Potency [21] 6.31 µM | Potency [22] 10 µM | Potency [23] 10 µM

CC(=O)NS(=O)(=O)c1ccc(NC(=O)c2cc(-c3ccc(C)c(C)c3)nc3ccccc23)cc1
inactive: Potency [26] | Potency [2] | outcome [5] | activation [6] 5.88% [at 17.1 µM] | activity change, negative = inhibition [7] -11.1% [at 12.7 µM] | outcome [8]
active: Potency [4] 44.7 µM

Cc1noc(CN(C)c2ncnc3ccc(-c4ccc5c(c4)OCO5)cc23)n1
inactive: Potency [2] | Potency [3]

O=C(CSc1nc2ccccc2n1CCc1ccccc1)c1ccc(O)c(O)c1
active: Potency [4] 6.01 µM
inactive: Potency [2] | outcome [5] | Potency [7] | outcome [8] | outcome [10]

CC(=O)c1ccc(N2CCN(S(=O)(=O)c3ccc4c(c3)OCC(=O)N4)CC2)cc1
inactive: Potency [1] | Potency [2]
